Assay results published in PubChem BioAssay (NCATS).
Results filed as inconclusive are left out. Entries that show only a call come without a potency. Values without a mark were called inactive. Calls of active or inactive are those of the source. The call rests on the fitted dose curve; in most records, active means well fitted curve in the direction sought with a large enough effect; inconclusive means small, poorly fitted or top-dose-only effect, or another doubt; inactive means no such curve, though single readings can be large; an effect the other way counts as inactive or inconclusive. Where a SMILES comes first, the peptide text is derived from it. [ ]: non-standard residue; d: D form.

Tests used:
[1] = Primary qHTS for inhibitors of nuclear receptor binding SET domain protein 2 (NSD2) in an isogenic RCH-ACV NSD2 p.E1099K mutant (9B) (AID 1645876)
[2] = Primary qHTS for inhibitors of nuclear receptor binding SET domain protein 2 (NSD2) in an RCH-ACV wild type WT cells (2C) (AID 1645877)
Further: nearly all actives have a fitted effect of over 70% in size.
Potency means the concentration at half of the fitted maximal effect.

Row | SMILES | Potency [1] | Potency [2] | activity change, negative = viability loss [1] | activity change, negative = cell killing [2]
1 | CC1CCC23COC(=O)C2=CC(O)CC3C1(C)CCC1=CC(=O)OC1O (stereo not drawn) | inactive | inactive | – | –
2 | CC(=O)N[C@H]1[C@H](O[C@H]2CC[C@@]3(C)C(CC[C@]4(C)C3CC=C3C5CC(C)(C)CC[C@]5(C(=O)O)[C@H](O[C@@H]5O[C@H](CO)[C@@H](O)[C@H](O)[C@H]5O)C[C@]34C)C2(C)C)O[C@H](CO[C@@H]2OC[C@H](O)[C@H](O)[C@H]2O[C@@H]2OC[C@@H](O)[C@H](O)[C@H]2O)[C@@H](O)[C@@H]1O (stereo partly drawn) | – | – | -9.03% [at 9.23 µM] | -14.8% [at 9.23 µM]
3 | CC(=O)N[C@H]1CCN(c2ccc(C3=NOC(CN[S+](=O)([O-])C(C)C)C3)cc2F)C1 (stereo partly drawn) | inactive | inactive | – | –
4 | CC(=O)OC1C(O)CC(O[C@@H]2O[C@H](CO)[C@@H](O)[C@H](O)[C@H]2O)C2CCC3C(=O)OC(c4ccoc4)CC3(C)C21 (stereo partly drawn) | inactive | inactive | – | –
5 | CC1=C2C(=O)C=C(CO)[C@@H]2[C@H]2OC(=O)[C@H](C)[C@@H]2[C@@H](O)C1 | inactive | inactive | – | –
6 | NS(=O)(=O)NCCNc1nonc1C(=Nc1ccc(F)c(Br)c1)NO | inactive | inactive | – | –
7 | CCCCC(=O)OCC(=O)[C@]1(O)Cc2c(O)c3c(c(O)c2[C@@H](O[C@H]2C[C@H](NC(=O)C(F)(F)F)[C@H](O)[C@H](C)O2)C1)C(=O)c1c(OC)cccc1C3=O | 263 nM (active) | 166 nM (active) | – | –
8 | C=C1[C@@H]2CC[C@@]3(C)[C@H](c4ccoc4)OC(=O)C[C@]13O[C@H]1CC(=O)C(C)(C)[C@H](CC(=O)OC)[C@]12C | inactive | inactive | – | –
9 | CC(C)(O)C1CCC2(C)C3C(O)C4C(C13)C42CO (stereo not drawn) | inactive | inactive | – | –
10 | CC1=CC(=O)CC(C)(CO[C@@H]2O[C@H](CO)[C@@H](O)[C@H](O)[C@H]2O)C1(O)/C=C/C(C)=C/C(=O)O (stereo partly drawn) | inactive | inactive | – | –
11 | C/C=C/C=C/C(CC(=O)O)Nc1ccc(C=O)cc1 (stereo not drawn) | inactive | inactive | – | –
12 | CC(=O)N[C@H](Cc1ccc(O)cc1)C(=O)N[C@H](CCCN=C(N)N)C(=O)N[C@H](Cc1ccccc1)C(N)=O (Ac-[dY]-[dR]-[dF]-NH2) | inactive | inactive | – | –
13 | C/C(=C/CCC(CO)C1CCC2(C)C3CCC4C(C)(C)C(OC5OC(CO)C(O)C(O)C5O)CC(O)C45CC35CCC12C)COC1OC(CO)C(O)C(O)C1O (stereo not drawn) | inactive | inactive | – | –
14 | CC1(C)CC2C(O)C3=C(CC(C)(O)C2C1)C(=O)OC3O (stereo not drawn) | inactive | inactive | – | –
15 | C[C@H]1C[C@H]2[C@@H]3CCC4=CC(=O)C=C[C@]4(C)[C@@]3(F)[C@@H](O)C[C@]2(C)[C@@]1(O)C(=O)COP(=O)(O)O | inactive | 57.8 nM (active) | – | –
16 | CC1=C2CC3OC3(C)CCC3OC3(C)CC2OC1=O (stereo not drawn) | inactive | inactive | – | –
17 | CC(c1c[nH]c2ccccc12)C(O)C(=O)O (stereo not drawn) | inactive | inactive | – | –
18 | COC(=O)[C@]12C(=O)C(C)=C(O)[C@@]1(C)C(C)=CC1[C@@]34CC[C@@H](OC(C)=O)C(C)(C)C3[C@H](C[C@]12C)OC4=O (stereo partly drawn) | inactive | inactive | – | –
19 | COc1c2c(c(C)c3c1C(=O)OC3)O[C@@]1(C)C[C@@H](O)[C@]34O[C@](OC)(CC[C@]3(C)[C@H]1C2)OC4(C)C | inactive | inactive | – | –
20 | C=C(C)C1CC2(CO)C(=CC1=O)CCC(O)C2C (stereo not drawn) | inactive | inactive | – | –
21 | CCC[C@@H]1C[C@@H](C(=O)N[C@@H]([C@H]2O[C@H](SC)[C@H](O)[C@@H](O)[C@@H]2O)[C@@H](C)O)N(C)C1 | inactive | inactive | – | –
22 | COC1=CC(=O)O[C@@H](/C=C/c2ccccc2)[C@@H]1O | inactive | inactive | – | –
23 | CC1=C2C3OC(=O)C(C)C3(O)CCC2(C)CCC1=O (stereo not drawn) | inactive | inactive | – | –
24 | COc1ccc(C(OC2OC(CO)C(O)C(O)C2O)C(C)O)cc1 (stereo not drawn) | inactive | inactive | – | –
25 | CC/C=C/CC1=C(CCCCCCCC(=O)O)CCC1=O | inactive | inactive | – | –
26 | C[C@@H]1CCC2C(C)(C)[C@H](O)CC[C@]2(C)[C@@]12Cc1c(O)cc3c(c1O2)CN(CCO)C3=O (stereo partly drawn) | inactive | inactive | – | –
27 | C[C@@H]1C[C@H](O)/C=C/[C@H](O)[C@@H](O)CC(=O)O1 | inactive | inactive | – | –
28 | C=C/C=C/[C@@H]1OC[C@H](/C=C/C=C/C)[C@H]1O | inactive | inactive | – | –
29 | CC(=O)O[C@H](C[C@@H](C)[C@H]1C(=O)[C@H](O)[C@@]2(C)[C@@H]3CCC4C(C)(C)[C@@H](O[C@@H]5OC[C@H](O)[C@H](O)[C@H]5O)CC[C@@]45C[C@@]35CC[C@]12C)[C@@H]1OC1(C)C (stereo partly drawn) | inactive | inactive | – | –
